# Test results as given in PubChem BioAssay (NCI).
# Compounds without any hit were thinned out: in the full panel of roughly 83,000, 20% have a hit.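 A percent growth of 40 corresponds to 60% growth inhibition; 0 means no net growth; -100 means all cells died. Active threshold: below 10.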 The source made the active and inactive calls.
# Tested on: SK-MEL-5 melanoma
# Assay: NCI-60 one-dose screen, 48 h (100 = growth as untreated, 0 = no growth, -100 = all killed)
# Conditions: 10 µM unless noted
# Description: Growth inhibition of the SK-MEL-5 human tumor cell line is measured as a screen for anti-cancer activity. Cells are grown in 96 well plates and exposed to the test compound for 48 hours. Compounds are tested at a single concentration, which is 10^-5 M for most compounds. The reported endpoint is percent growth (GI% or GIPRCNT), where numbers from 0 - 100% represent growth inhibition, and numbers from -100% - 0 represent cell death. For example, a value of 40 represents 60% growth inhibition. A value of 0 means no net growth occurred over the course of the experiment. A value of -40 indicates 40% of cells at the beginning of the experiment died by the end of the experiment. A value of -100 means all cells are dead at the end of the experiment.
# NCI-60 Human Tumor Cell Lines Screen was performed using the standard one-dose NCI protocol, which is described in more detail at https://dtp.cancer.gov/discovery_development/nci-60/default.htm.
# Compounds with GIPRCNT values below 10 were considered active. Activity score was based on GIPRCNT using the following formula: […]
# Score is 0 for GIPRCNT values of 100 or above, 50 for GIPRCNT values of 0, and 100 for GIPRCNT values of -100.
row,Structure (SMILES),growth
1,CC(=O)O[C@H]1CC[C@]2(C)[C@H]3CC=C4[C@@H]5[C@H](C)[C@@H](C)CC[C@]5(C(=O)NCCNCCNCCN)CC[C@@]4(C)[C@]3(C)CC[C@H]2C1(C)C,96.3% (inactive)
2,Cc1ccc2oc(=O)cc(-c3sc(N4CCCCC4)nc3-c3ccccc3)c2c1,91.3% (inactive)
3,C[C@H]1[C@H]2C3=CC[C@@H]4[C@@]5(C)C/C(=C/c6ccco6)C(=O)C(C)(C)[C@@H]5CC[C@@]4(C)[C@]3(C)CC[C@@]2(C(=O)N2CCOCC2)CC[C@@H]1C,72.1% (inactive)
4,NS(=O)(=O)c1ccc(CCNC(=O)/C=C/c2ccc(Cl)cc2)cc1,105% (inactive)
5,COc1cc2[nH]c(C(=O)c3cc(OC)c(OC)c(OC)c3)c(N)c2cc1C#CCO,-0.319% (active)
6,COc1cc(C(=O)/C=C/c2cc(-c3ccc4c(c3)OCO4)n[nH]2)cc(OC)c1OC,63% (inactive)
7,C=C(C)[C@@H]1CC[C@]2(C=O)CC[C@]3(C)[C@H](CC[C@@H]4[C@@]5(C)C/C(=C/c6cccnc6)C(=O)C(C)(C)[C@@H]5CC[C@]43C)[C@@H]12,74.4% (inactive)
8,Cc1ccc(-c2nc3ccc(Cl)cc3c(=O)n2N2C(=O)CSC2c2ccccc2Cl)cc1 (stereo not given),94% (inactive)
9,CCN1CCN(C(=O)[C@]23CC[C@@H](C)[C@H](C)[C@H]2C2=CC[C@@H]4[C@@]5(C)C/C(=C/c6cccc(OC)c6OC)C(=O)C(C)(C)[C@@H]5CC[C@@]4(C)[C@]2(C)CC3)CC1,46.2% (inactive)
10,Cc1cc(N(CCCNc2ccnc3cc(Cl)ccc23)Cc2ccco2)nc(Cl)n1,-8.23% (active)
11,CCCCC[C@H]1CC=C2C(=O)C(Cl)=C[C@@H]2CC=CCCCC(=O)O[C@@H](CCCCC)CC=C2C(=O)C(Cl)=C[C@@H]2CC=CCCCC(=O)O[C@@H](CCCCC)CC=C2C(=O)C(Cl)=C[C@@H]2CC=CCCCC(=O)O1,62.2% [8 µM] (inactive)
12,COc1ccc(-c2cc(-c3c(C)oc4cc5occc5c(OC)c4c3=O)nc(N)c2C#N)cc1OC,52.7% (inactive)
13,CC(C)(C)c1[nH]nc2c1C(c1cc3ccccc3[nH]c1=O)Nc1cc(C(=O)OCc3ccccc3)ccc1N2 (stereo not given),39.3% (inactive)
14,C=C(C)[C@@H]1CC[C@]2(C(=O)O)CC[C@]3(C)[C@H](CC[C@@H]4[C@@]5(C)C/C(=C/c6cccc(I)c6)C(=O)C(C)(C)[C@@H]5CC[C@]43C)[C@@H]12,13.9% (inactive)
15,CC(C)=CCC[C@](C)(O)[C@H]1CC[C@]2(C)[C@@H]1CC[C@@H]1[C@@]3(C)C/C(=C/c4cccc([N+](=O)[O-])c4)C(=O)C(C)(C)[C@@H]3CC[C@]12C,101% (inactive)
16,CC1(C)C(=O)/C(=C\c2cccnc2)C[C@]2(C)[C@H]3CC[C@@H]4[C@@H](C(=O)/C=C/c5ccncc5)CC[C@@]4(C)[C@]3(C)CC[C@@H]12,-10.9% (active)
17,Cn1cc(-c2csc(-c3cn(C(=O)OC(C)(C)C)c4ccc(Br)cc34)n2)c2cccnc21,97% (inactive)
18,CC1(C)C=CC[C@]2(C)[C@H]3CC[C@@H]4[C@H]5[C@H](C(=O)/C=C/c6cccnc6)CC[C@]5(CO)CC[C@@]4(C)[C@]3(C)CC[C@@H]12,-99.3% (active)
19,Nc1c(Cl)cc(N=Nc2ccccc2)cc1Cl,94.3% (inactive)
20,COc1ccc2c(c1)c(-c1nc(-c3cn(C)c4ncccc34)cs1)cn2CCN,60.3% (inactive)

row,Structure (SMILES),growth
1,N#CC1=C(N)Oc2c(sc3c(F)cccc23)C1c1ccc(Cl)cc1 (stereo not given),18.1% (inactive)
2,COc1ccc(CCN2C(=O)C(C)(C)SC2=S)cc1OC,99.5% (inactive)
3,O=C1C(Cl)=C(Nc2ccc(S(=O)(=O)c3ccc(NC4=C(Cl)C(=O)c5ccccc5C4=O)cc3)cc2)C(=O)c2ccccc21,49.3% (inactive)
4,Cc1cc(N2CCN(C)CC2)nc(N(CCNc2ccnc3cc(Cl)ccc23)Cc2ccco2)n1,-82% (active)
5,O=c1c(CNc2ccc(S(=O)(=O)Nc3ncccn3)cc2)coc2ccccc12,95.9% (inactive)
6,CC1(C)C(=O)CC[C@]2(C)[C@H]3C(=O)C=C4[C@@H]5C[C@@](C)(C(=O)NCCNCCN)CC[C@]5(C)CC[C@@]4(C)[C@]3(C)CC[C@@H]12,96.8% (inactive)
7,Cc1ccc(/C=C(\C#N)c2cc3ccccc3n2C)cc1,23% (inactive)
8,COc1ccc(C2(Cl)c3ccccc3N(c3ccccc3)c3ccccc32)cc1,-87.3% (active)
9,CC1(C)CC[C@]2(C(=O)Nc3ccccn3)CC[C@]3(C)C(=CC[C@@H]4[C@@]5(C)C/C(=C/c6ccncc6)C(=O)C(C)(C)[C@@H]5CC[C@]43C)[C@@H]2C1,-49.8% (active)
10,Cn1c(=O)c2c(ncn2CCC(=O)Nc2ccc(F)cc2)n(C)c1=O,111% (inactive)
11,O=[N+]([O-])c1cccc(/C=N\Nc2ccccc2)c1,92.5% (inactive)
12,O=S(=O)(NCCNc1cc(-c2cn(-c3ccccc3)nc2-c2cccc(O)c2)ccn1)c1ccc(Br)cc1,11.5% (inactive)
13,COc1ccc(NC(=S)N/N=C/c2ccccc2SSCCC(=O)OC[C@H]2O[C@H](O)[C@H](O)[C@@H](O)[C@@H]2O)cc1,71.7% (inactive)
14,Fc1ccc(NCc2nnc(-c3ccc(Cl)cc3)o2)cc1,79.8% (inactive)
15,Cc1nnc2nc(N)[nH]n2c1=O,106% (inactive)
16,Brc1ccc2[nH]cc(-c3nc(-c4c[nH]c5ncccc45)cs3)c2c1,54.7% (inactive)
17,O=S(=O)(NCCNc1cc(-c2cn(-c3ccccc3)nc2-c2cccc(O)c2)ccn1)c1cccc(F)c1,26.9% (inactive)
18,Nc1ccccc1NC(=O)c1ccc(CN2CCC/C(=C\c3ccccn3)C2=O)cc1,-15.6% (active)
19,O=C(NC(Cc1cn(Cc2ccccc2)cn1)C(=O)O)OCC1c2ccccc2-c2ccccc21 (stereo not given),103% (inactive)
20,COC(=O)[C@]12CC[C@@H](C(/C=C/c3cccnc3)=N/O)[C@@H]1[C@H]1CC[C@@H]3[C@@]4(C)CC(=C/c5cccnc5)/C(=N/O)C(C)(C)[C@@H]4CC[C@@]3(C)[C@]1(C)CC2,-21.5% (active)
